Records with an inconclusive call do not appear. Unless noted, calls follow the shape of the dose curve; as a rule, active = well fitted curve in either direction with a large enough effect (not every such curve was filed as active); inconclusive = small, poorly fitted or top-dose-only effect, or another doubt; inactive = flat fitted curve, though single readings scatter.
What was measured:
[1] = AP1 Signaling Pathway (AID 357); conditions: ME-180 AP-1-bla reporter, EGF-induced, beta-lactamase ratio, 5 h; at 17.2 µM (top of the series) unless noted;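 also: ME-180 reporter cells stimulated with EGF at its EC50 level; % is scaled to controls: 0 for no effect and ±100 for the full control effect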
Summary of the method: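 In this screen, ME-180 cells in Opti-MEM with 0.5% dialyzed FBS received EC50 EGF and compound titrations for 5 h. AP-1 reporter beta-lactamase was detected via CCF4 ratio, giving AC50 for positive and negative modulators.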

[2] = NFAT Signaling Pathway (AID 444); conditions: Jurkat NFAT-bla M1, carbachol, beta-lactamase ratio, 5 h; at 17.2 µM (top of the series) unless noted;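 also: carbachol stimulus at about its EC50 of 1 µM final; % is scaled to controls: 0 for no effect and ±100 for the full control effect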
Summary of the method: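 Read-out: CCF4 FRET ratio (460 nm/530 nm) after 1 h RT dye loading, used for %activity and AC50 from titration series. Cells: Jurkat NFAT-β-lactamase/M1 line, treated with compound plus 1 uM carbachol for 5 h, 37 °C.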

[3] = Stat Signaling Pathway (AID 446); conditions: ME-180 (cervical carcinoma) SIE beta-lactamase reporter, IL-6 stimulated, 5 h; at 17.2 µM (top of the series) unless noted;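 also: ME-180 cervical cancer cells given 40 pM IL-6 alongside compound; SIE-controlled beta-lactamase reporter measured as 460/530 nm FRET emission ratio; % is scaled to controls: 0 for no effect and ±100 for the full control effect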
Summary of the method: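 Emission at 460 and 530 nm (excitation 405 nm) reports SIE-controlled beta-lactamase in ME-180 cells. Cells received compound with 40 pM IL-6 for 5 hrs at 37 C; data scaled between 300 pM IL-6 and 125 nM JAK-inhibitor controls.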

[4] = molecular target: Glucocorticoid receptor (Homo sapiens) (UniProt P04150); test: GR-GFP Redistribution (AID 450;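 active = compounds whose dose series gives a full or clear partial fitted curve of increased nuclear translocation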; also: potency is read from the fitted curve at half-maximal effect)
Glucocorticoid receptor (Homo sapiens), sequence (P04150 whole entry, looked up): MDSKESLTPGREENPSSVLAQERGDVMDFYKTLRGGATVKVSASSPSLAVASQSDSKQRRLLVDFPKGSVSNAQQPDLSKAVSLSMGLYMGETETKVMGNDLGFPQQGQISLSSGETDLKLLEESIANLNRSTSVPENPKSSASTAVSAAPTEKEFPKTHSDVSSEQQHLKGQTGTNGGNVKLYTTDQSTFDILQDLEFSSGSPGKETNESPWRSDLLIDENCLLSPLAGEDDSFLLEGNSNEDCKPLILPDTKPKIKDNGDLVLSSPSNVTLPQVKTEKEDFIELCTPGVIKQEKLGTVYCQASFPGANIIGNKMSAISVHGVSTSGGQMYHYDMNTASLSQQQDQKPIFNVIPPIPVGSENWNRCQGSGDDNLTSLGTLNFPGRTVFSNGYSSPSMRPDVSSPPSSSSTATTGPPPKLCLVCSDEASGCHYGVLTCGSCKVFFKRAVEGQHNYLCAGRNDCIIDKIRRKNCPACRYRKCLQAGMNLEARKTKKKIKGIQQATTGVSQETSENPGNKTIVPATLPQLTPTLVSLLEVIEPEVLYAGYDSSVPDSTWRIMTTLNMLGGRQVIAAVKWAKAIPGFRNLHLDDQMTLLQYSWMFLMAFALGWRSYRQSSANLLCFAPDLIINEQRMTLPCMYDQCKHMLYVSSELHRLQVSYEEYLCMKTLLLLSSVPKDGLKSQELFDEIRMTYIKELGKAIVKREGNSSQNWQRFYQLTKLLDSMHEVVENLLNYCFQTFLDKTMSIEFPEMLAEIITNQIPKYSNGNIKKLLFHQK

Cc1ccc(-c2nnc(OCCN3CCOCC3)c3ccccc23)cc1
inactive: activity change, negative = inhibition [1] -9.96% | activity change, negative = inhibition [2] 5.38% | activity, negative = inhibition [3] -1.56% | Potency [4] > 20.6 µM

Cc1cc(=O)oc(C)c1C(=O)n1nc(C)c2c1C[C@@H]1[C@H]2C1(C)C
inactive: activity change, negative = inhibition [1] -2.2% | activity change, negative = inhibition [2] -1.13% | activity, negative = inhibition [3] -1.83% | Potency [4] > 20.6 µM

Nc1ccc2cn[nH]c2c1
inactive: activity change, negative = inhibition [1] 4.71% | activity change, negative = inhibition [2] 2.08% | activity, negative = inhibition [3] 6.7% | Potency [4] > 20.6 µM

Cc1nc(-c2c(-c3ccc(O)cc3O)noc2C(F)(F)F)cs1
inactive: activity change, negative = inhibition [1] -11.8% | activity change, negative = inhibition [2] -22% | activity, negative = inhibition [3] -18.8% | Potency [4] > 20.6 µM

C[C@@H]1C[C@H](Nc2ccccc2)c2ccccc2N1C(=O)c1cccnc1
inactive: activity change, negative = inhibition [1] 5.62% | activity change, negative = inhibition [2] -3.58% | activity, negative = inhibition [3] -2.73% | Potency [4] > 20.6 µM

O=C(CSc1nnc(-c2ccccc2)c(-c2ccccc2)n1)N1CCOCC1
inactive: activity change, negative = inhibition [1] -3.06% | activity change, negative = inhibition [2] 0.00472% | activity, negative = inhibition [3] 8.97% | Potency [4] > 20.6 µM

CC1(C)NC(=O)N(CC(O)COc2ccccc2C(=O)Nc2ccccc2)C1=O (centres undefined)
inactive: activity change, negative = inhibition [1] -6.46% | activity change, negative = inhibition [2] 9.58% | activity, negative = inhibition [3] 3.3% | Potency [4] > 20.6 µM

CCCCCc1nc2sc3c(c2c(=O)n1N)CCC3
inactive: activity change, negative = inhibition [1] -5.09% | activity change, negative = inhibition [2] -10.1% | activity, negative = inhibition [3] -13% | Potency [4] > 20.6 µM

Cc1ccc(/C=N/n2nnnc2N)o1
inactive: activity change, negative = inhibition [1] 2.97% | activity change, negative = inhibition [2] -0.388% | activity, negative = inhibition [3] -5.51% | Potency [4] > 20.6 µM

CCCCNC(=O)N1CCOCCOCCN(C(=O)NCCCC)CCOCCOCC1
inactive: activity change, negative = inhibition [1] 3.89% | activity change, negative = inhibition [2] 5.69% | activity, negative = inhibition [3] -1.16% | Potency [4] > 20.6 µM

Cc1ccc(C2C(C(=O)c3cc4ccccc4o3)=C(O)C(=O)N2CCCN(C)C)cc1 (centres undefined)
inactive: activity change, negative = inhibition [1] 4.95% | activity change, negative = inhibition [2] -2.86% | activity, negative = inhibition [3] 1.75% | Potency [4] > 20.6 µM

Oc1ccccc1-c1nc(NCCN2CCOCC2)c2ccccc2n1
inactive: activity change, negative = inhibition [1] -13.2% | activity change, negative = inhibition [2] 25.8% | activity, negative = inhibition [3] -12.5% | Potency [4] > 20.6 µM

N#C/C(C(=O)NCc1ccccc1)=C1\SC(CCO)C(=O)N1c1ccccc1 (centres undefined)
inactive: activity change, negative = inhibition [1] -9.75% | activity change, negative = inhibition [2] 10.3% | activity, negative = inhibition [3] -2.91% | Potency [4] > 20.6 µM

Cn1c(=O)c2c(nc(NCc3ccco3)n2CCc2ccccc2)n(C)c1=O
inactive: activity change, negative = inhibition [1] -0.525% | activity change, negative = inhibition [2] -24% | activity, negative = inhibition [3] -5.04% | Potency [4] > 20.6 µM

O=C(N(c1ccccc1)c1ccccc1)n1ccnc1
inactive: activity change, negative = inhibition [1] 7.1% | activity change, negative = inhibition [2] 10.9% | activity, negative = inhibition [3] 0.426% | Potency [4] > 20.6 µM

Cc1ccc(S(=O)(=O)NC(=O)Nc2ncc3c(n2)CC(c2ccco2)CC3=O)cc1 (centres undefined)
inactive: activity change, negative = inhibition [1] -9.62% | activity change, negative = inhibition [2] 7.22% | activity, negative = inhibition [3] -2.33% | Potency [4] > 20.6 µM

CCOC(=O)CSc1nc(C)c(C(C)=O)cc1C#N
inactive: activity change, negative = inhibition [1] 8.73% | activity change, negative = inhibition [2] -3.61% | activity, negative = inhibition [3] 6.11% | Potency [4] > 20.6 µM

COC(=O)/C=c1/s/c(=C(/C#N)C(=O)N2CCOCC2)n(-c2ccccc2)c1=O
inactive: activity change, negative = inhibition [1] 8.21% | activity change, negative = inhibition [2] -4.89% | activity, negative = inhibition [3] -9.79% | Potency [4] > 20.6 µM

CC(C)CC(=O)Nc1ncnc2c1C(=O)CC(C)(C)C2
inactive: activity change, negative = inhibition [1] 1.69% | activity change, negative = inhibition [2] -2.65% | activity, negative = inhibition [3] 14.7% | Potency [4] > 20.6 µM

O=C(Nc1nc(=O)c2ccccc2s1)c1ccccc1
inactive: activity change, negative = inhibition [1] -10.8% | activity change, negative = inhibition [2] -15.9% | activity, negative = inhibition [3] -3.03% | Potency [4] > 20.6 µM

Cc1cccc(-c2nnc3n2N=C(c2ccccc2)CS3)c1
inactive: activity change, negative = inhibition [1] -18.5% | activity change, negative = inhibition [2] -10.4% | activity, negative = inhibition [3] -6.13% | Potency [4] > 20.6 µM

CCn1cc(/C=N/O)c(C)n1
inactive: activity change, negative = inhibition [1] -0.439% | activity change, negative = inhibition [2] -4.37% | activity, negative = inhibition [3] 14% | Potency [4] > 20.6 µM

O=C(Nc1nccs1)NC(C(F)(F)F)C(F)(F)F
inactive: activity change, negative = inhibition [1] -10.3% | activity change, negative = inhibition [2] 9.14% | activity, negative = inhibition [3] 10.4% | Potency [4] > 20.6 µM

COc1ccc(-c2nc3n(c2Br)CCC3)cc1
inactive: activity change, negative = inhibition [1] -3.45% | activity change, negative = inhibition [2] 1.51% | activity, negative = inhibition [3] 0.643% | Potency [4] > 20.6 µM

CN1c2ccccc2N(C)C1c1c(O)ccc2ccccc12
inactive: activity change, negative = inhibition [1] -1.37% | activity change, negative = inhibition [2] -27.9% | activity, negative = inhibition [3] -4.67% | Potency [4] > 20.6 µM

COc1ccc(CC(=O)OCN2C(=O)c3ccccc3C2=O)cc1
inactive: activity change, negative = inhibition [1] 11.9% | activity change, negative = inhibition [2] -7.12% | activity, negative = inhibition [3] -0.768% | Potency [4] > 20.6 µM

— PubChem BioAssay (NCATS)
